# Results reported in PubChem BioAssay AID434939 (The Scripps Research Institute Molecular Screening Center, 2010).
# About 2,000 (87%) of roughly 2,300 compounds were called active. No stated cut-off is given here; in the data, active means activation above about 11%; inactive means the rest. The set was probably picked from earlier hits. Only a sample is shown.
# Biological target: Nuclear receptor subfamily 1 group I member 2 (Homo sapiens) (UniProt O75469)
# Test: activation of PXR luciferase reporter – cell-based, luciferase luminescence, counter-screen for AHR activator project (AID 434939);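 further: human hepatoma DPX-2 cells expressing full-length human PXR; 0% = DMSO and 100% = reference agonist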
# Conditions: at 11.6 µM, stronger effect = higher value
# Chain of Nuclear receptor subfamily 1 group I member 2 (Homo sapiens) (O75469 whole entry, looked up): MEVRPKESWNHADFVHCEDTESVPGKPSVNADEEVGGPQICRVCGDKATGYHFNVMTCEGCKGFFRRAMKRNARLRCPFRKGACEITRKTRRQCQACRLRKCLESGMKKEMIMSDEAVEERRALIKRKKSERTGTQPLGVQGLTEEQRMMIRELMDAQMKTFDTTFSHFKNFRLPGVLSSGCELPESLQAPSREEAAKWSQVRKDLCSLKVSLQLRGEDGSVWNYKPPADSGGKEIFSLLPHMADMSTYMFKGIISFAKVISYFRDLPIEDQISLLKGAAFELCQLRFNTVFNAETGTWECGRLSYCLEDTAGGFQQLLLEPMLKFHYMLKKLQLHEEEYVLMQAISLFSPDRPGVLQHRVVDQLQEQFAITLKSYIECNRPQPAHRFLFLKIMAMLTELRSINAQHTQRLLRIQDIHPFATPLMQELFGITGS
row,Compound,activation
1,CCOC(=O)c1ccc2[nH]c3c(c2c1)CCCC3NC=O (stereo unspecified),5.7% (inactive)
2,C=CCNC(=O)CSc1nc2sc(C)c(C)c2c(=O)[nH]1,16.4% (active)
3,Cc1cccc(NC(=O)Nc2ccc3c(c2)OCO3)n1,46.3% (active)
4,CN(C)c1nc(Nc2ccc(Cl)c(Cl)c2)nc(N(C)C)n1,23.1% (active)
5,C=CCOc1c(Br)cc(/C=N\n2nnnc2N)cc1OC,78.1% (active)
6,S=c1nc2ccccc2c2nc(-c3cccnc3)[nH]n12,24.9% (active)
7,CSc1ccc(C#N)cc1NC(=O)c1ccc(Cl)cc1,18.5% (active)
8,CN(C)S(=O)(=O)Oc1ccccc1C(=O)Nc1ccccc1Cl,82.8% (active)
9,COc1cccc(-n2c(SCC(=O)NC3CCCCC3)nc3n[nH]c(C)c3c2=N)c1,160% (active)
10,CCCCC(=O)Nc1ccc(C(=O)Nc2cc(C(F)(F)F)ccc2Cl)cc1,15.4% (active)
11,Cc1nn(Cc2ccc(Cl)cc2)c(Cl)c1/C=N/NC(=O)c1cccnc1,39.9% (active)
12,C/C(=N\NC(=O)CNc1cccc2ccccc12)c1ccc(Br)s1,13.8% (active)
13,O=C(Nc1cccc(Br)c1)c1ccc2snnc2c1,22.9% (active)
14,Nc1[nH][nH]c(=O)c1N=Nc1ccc2c(c1)OCO2,11.2% (active)
15,COc1cccc(-c2nc3cc(C)ccc3o2)c1,31.3% (active)
16,COc1ccc(Nc2nnc(C)c3ccccc23)cc1,73.7% (active)
17,O=C(Nc1ccc(-c2csc(Nc3cccc(C(F)(F)F)c3)n2)cc1)c1cccc(C(F)(F)F)c1,5.47% (inactive)
18,Brc1ccc(-c2noc(-c3ccccc3)n2)o1,20.2% (active)
19,O=C(Nc1ccc(C2CC2(Cl)Cl)cc1)c1cccc([N+](=O)[O-])c1 (stereo unspecified),19.2% (active)
20,O=C(CCCCn1c(=O)[nH]c2ccccc2c1=O)NCc1ccc2c(c1)OCO2,37.2% (active)
21,NC(=O)Nc1ccccc1C(=O)NCCc1ccccc1,18.7% (active)
22,COc1ccc2nc(Nc3nc(-c4ccncc4)cs3)sc2c1,38.6% (active)

row,Compound,activation
1,c1cnc(N2CCN(c3ccc4ccccc4n3)CC2)nc1,36.7% (active)
2,Cc1cc(O)c(C(=O)/C=C/c2c(F)c(F)c(F)c(F)c2F)c(=O)o1,23.8% (active)
3,CCOc1ccccc1NC(=O)c1cccnc1,24.9% (active)
4,O=C(Nc1ccc(OC(F)(F)F)cc1)c1ccc2c(c1)no[n+]2[O-],0.82% (inactive)
5,N#C/C(=C(/O)COc1cccc2ccccc12)c1nc2ccccc2[nH]1,29.3% (active)
6,O=C(NCCCn1ccnc1)c1cc(-c2ccccc2)on1,41.3% (active)
7,O=C(Nn1c(-c2ccc(Cl)cc2)nc2ccccc2c1=O)c1cccnc1Cl,14.3% (active)
8,S=c1[nH]nc(-c2cc(-c3ccsc3)n[nH]2)n1-c1ccccc1,13.7% (active)
9,O=C(CSc1cccc2cccnc12)N/N=C/c1cccnc1,10.2% (active)
10,Cc1ccnc(NC(=O)c2ccc(Cl)c([N+](=O)[O-])c2)c1,42.9% (active)
11,Cc1ccc(-c2nc(C#N)c(NCCCn3ccnc3)o2)cc1,34.4% (active)
12,CCN(CC)C(=O)Oc1ccc(Br)cc1C(=O)Nc1ccc(F)c(Cl)c1,176% (active)
13,CCn1ccnc1CN(C)Cc1nc(-c2ccc3c(c2)OCO3)no1,37.5% (active)
14,CNC(=O)c1ccc2nc(NC(C)=O)sc2c1,9.52% (inactive)
15,COc1ccc(C(=O)Nc2ccccc2C(=O)N/N=C/c2ccccc2OC)cc1,28% (active)
16,Cc1ccnc(-n2sc3ccccc3c2=O)n1,25.7% (active)
17,Cc1noc(C)c1/C=N/Nc1ccc2ccccc2n1,25.9% (active)
18,Cc1cccc(N=Nc2c(O)[nH]c3ccc(F)cc23)c1,16.1% (active)
19,COc1ccccc1N1CCN(C(=O)c2cc3c(-c4ccc(Cl)cc4)nn(C)c3s2)CC1,39.5% (active)
20,CC(C(=O)N=Nc1c(O)n(C)c2ccc(Br)cc12)n1cnc2ccccc2c1=O (stereo unspecified),60% (active)
21,Cn1cc(Cl)c(C(=O)NNC(=S)Nc2cccc(Cl)c2)n1,22.8% (active)
22,Cn1c(SCC(=O)c2ccccc2)ncc(C(=O)Nc2ccc(F)cc2)c1=O,13.1% (active)

row,Compound,activation
1,CC1Cc2ccccc2N1C(=O)CSc1nnc(C2CC2)n1C (stereo unspecified),80.9% (active)
2,Cc1cccc(Nc2nc(-c3ccccc3)cs2)n1,25.5% (active)
3,COc1cc(/C=N/N=C(\N)c2nonc2N)cc(OC)c1OC,14.7% (active)
4,O=C(Cn1cncn1)N/N=C/c1c2ccccc2cc2ccccc12,13.7% (active)
5,O=C(CC1Nc2ccccc2NC1=O)Nc1ccccc1 (stereo unspecified),26.3% (active)
6,C/C(CC1CC(C)(C)OC1=O)=N/Nc1nc(-c2ccccc2)cs1 (stereo unspecified),189% (active)
7,COc1ccc(C2NC(=O)c3ccccc3N2)cc1 (stereo unspecified),6.29% (inactive)
8,CCNC(=S)N1CCC(c2nc3cc(C)c(C)cc3[nH]2)CC1,21.2% (active)
9,COc1ccc(NC(=O)c2ccco2)cc1NC(=O)c1ccc(C#N)cc1F,14.9% (active)
10,CCn1c2ccccc2c2cc(NC(=O)C/C(C)=N/NC(=O)c3ccccc3N)ccc21,45.7% (active)
11,Cc1nnc(NC(=O)/C=C/c2ccco2)s1,36.6% (active)
12,O=C(Cn1c(NCCO)nc2ccccc21)c1ccc(Cl)cc1Cl,31.4% (active)
13,COc1ccc(OC)c(-c2csc(-c3cccs3)n2)c1,21.7% (active)
14,Cc1ccc(NC(=O)Nc2cccnc2)cc1,19.7% (active)
15,O=C(NC1CC1)C1=C[C@H](c2c[nH]c3ccccc23)C[C@H](OCc2ccc(CO)cc2)O1,22.2% (active)
16,CC(C)C(=O)Nc1c(C(=O)c2ccc(F)cc2)oc2ccccc12,25.4% (active)
17,COCCNc1nc(-c2ccccc2)nc2c1oc1ccccc12,28.9% (active)
18,CCc1nc(Nc2ccc3nccnc3c2)c2oc3ccccc3c2n1,45% (active)
19,Cn1nc(-c2ccc(Cl)cc2)c2cc(C(=O)NCc3ccco3)sc21,26.7% (active)
20,CC(=O)Nc1ccc(-c2nc3ccccc3o2)cc1,10.9% (active)
21,O=C(CSc1ccccn1)Nc1nc2c(ccc3ccccc32)s1,21.9% (active)
22,COc1ccccc1NC(=O)C1=C(C)NC2=C(C(=O)CCC2)C1c1ccc(C)o1 (stereo unspecified),111% (active)
